# Measurements published in PubChem BioAssay.
# System: glycogen synthase kinase-3 (GSK3A per assay name; protocol says GSK3B)
# Assay: GSK3 binders on small-molecule microarrays, primary screen, biochemical, small-molecule microarray, 635 nm fluorescence, GSK3A (AID 1103); further: the record names both GSK3A and GSK3B
# Conditions: small-molecule microarray binding, fluorescence 635 nm; higher = more signal
row,SMILES,composite z-score
1,CO[C@H]1O[C@H](CO)[C@@H](OC(=O)Nc2ccc3c(c2)OCO3)[C@H](OC(=O)Nc2ccc3c(c2)OCO3)[C@@H]1OC(=O)Nc1ccc2c(c1)OCO2,1.23
2,CCCC1(C(=O)OC)C=C2C(=C(C)C(=O)C2C)CN1 (centres undefined),-0.636
3,CO[C@H]1O[C@H](CO)[C@@H](OC(=O)Nc2ccccc2)[C@H](OC(=O)c2cc3ccccc3[nH]2)[C@H]1OC(=O)c1cc2ccccc2[nH]1,0.126
4,O=C1O[C@H](c2ccccc2)[C@H](c2ccccc2)N2[C@H]1[C@@H](C(=O)O)[C@]1(C(=O)Nc3ccc(C#CCCO)cc31)[C@H]2c1ccccc1OCCO,-0.532
5,CCCCC[C@H]1OC[C@@]23C=C(Br)[C@@H](CC12)[C@@]1(CO1)C3=O (some centres undefined),-0.0067
6,CCCCN1CC=CC23O[C@@H]4/C=C\CCC(C)OC(=O)C4[C@H]2C(=O)N(CCCO)[C@@H]3C1=O (some centres undefined),-0.496
7,CC[C@@H]1C=C(C(=O)O)[C@H](c2ccc(C#N)cc2)N1S(=O)(=O)c1ccc(C)cc1,0.39
8,O=C1[C@H]2C=C(I)[C@H](C[C@@H]2OCCOCCO)[C@@]12CO2,0.671
9,COCCOC(=O)N1C(=O)[C@@]2(c3cc(C#CC4=CCCCC4)ccc31)[C@H](C(=O)Nc1nc3ccccc3s1)[C@H]1C(=O)O[C@H](c3ccccc3)[C@H](c3ccccc3)N1[C@@H]2c1ccc(O)cc1,1.28
10,COc1ccc([C@H]2OC[C@@H]3C[C@H](Cc4ccccc4)C(=O)N32)cc1,-0.0107
11,NC(=O)NCC#Cc1ccc2c(c1)[C@]1(C(=O)N2)[C@H](c2ccccc2OCCO)N2[C@H](c3ccccc3)[C@H](c3ccccc3)OC(=O)[C@H]2[C@@H]1C(=O)O,-0.397
12,CC1CC/C=C\[C@H]2OC34C=CCN(c5ccc(Cl)cc5)C(=O)[C@H]3N(C(C)CO)C(=O)[C@]4(C)C2C(=O)O1 (some centres undefined),-0.793
13,CCOC(=O)C1=C[C@@H](C(C)C)N(S(=O)(=O)c2ccc(C)cc2)[C@H]1c1ccc(C(F)(F)F)cc1,0.898
14,OCCCC1=CC(c2ccc(CN3CCCC3)cc2)N(Cc2cc3c(cc2Br)OCO3)CC1 (centres undefined),0.328
15,CCCCCCCCCC(O)C1C=CC2C(=O)N(c3ccccc3)C(=O)C2N1Nc1cc(OC)c(OC)c(OC)c1 (centres undefined),-0.214
16,COCCCNC(=O)[C@@]1(CCC(=O)OC(C)(C)C)N=C(c2ccc(OCCCO)cc2)O[C@H]1c1ccccc1N=[N+]=[N-],1.31
17,COc1cc(OC)c(C(O)C2C=CC3C(=O)N(Cc4ccccc4)C(=O)C3N2n2cnnc2)cc1Br (centres undefined),1.26
18,C[N+](C)(C)CCCC[C@@H]1NC(=O)[C@@H]2C[C@H](C(=O)NCCCCCCN)[C@H](c3cccc(OCCO)c3)N2C1=O,1.29
19,O=C1C2C=CC(C(O)C3CC=CCC3)N(Nc3ccccc3)C2C(=O)N1c1ccccc1 (centres undefined),0.466
20,C=CCNC(=O)[C@H]1[C@@H]2C(=O)O[C@@H](c3ccccc3)[C@@H](c3ccccc3)N2[C@@H](c2ccccc2OCCO)[C@]12C(=O)N(C(=O)OCCOC)c1ccc(C#CC3(O)CCCCCC3)cc12,0.562
21,COCCOC(=O)N1C(=O)[C@@]2(c3cc(C#CC4=CCCCC4)ccc31)[C@H](c1ccccc1OCCO)N1[C@H](c3ccccc3)[C@H](c3ccccc3)OC(=O)[C@H]1[C@@H]2C(=O)NC[C@H](O)c1ccccc1,1.3
22,CCCC[C@@H](O)C1=C(COc2ccccc2)C[C@H]2C(=O)N(Cc3ccccc3)C(=O)[C@H]2[C@H]1CO,-0.0802
23,O=C1OCCC/C=C\[C@H]2OC34C=CCN(c5ccc6ccccc6c5)C(=O)[C@H]3N(CCO)C(=O)[C@@H]4C12 (some centres undefined),-0.785
24,COC(=O)c1c(CC[C@@H](CO)NC(=O)N[C@@H](C)Cn2cc(-c3ccccn3)nn2)oc(C(C)=O)c1C(=O)OC,0.0696
25,CC(C)C[C@@H]1NC(=O)[C@@H]2C[C@H](C(=O)NCCCCCCN)[C@H](c3cccc(OCCO)c3)N2C1=O,0.712
26,[N-]=[N+]=Nc1ccccc1C[C@@]1(C(=O)N2CCOCC2)N=C(c2ccc(OCCCO)cc2)O[C@@H]1c1ccccc1,1.31
27,CCOC(=O)C[C@H]1[C@H](OC(=O)c2cc3ccccc3oc2=O)[C@@H](NC(=O)CC(C)C)c2cc(OCCCO)ccc2N1C(=O)c1ccc2ccccc2n1,0.998
28,Cc1ccc(NN2C(C(O)c3c(F)cccc3Cl)C=CC3C(=O)N(C4CCCCC4)C(=O)C32)cc1 (centres undefined),1.3
29,O=C1O[C@@H](c2ccccc2)[C@@H](c2ccccc2)N2[C@@H](c3ccc(OCCO)cc3)[C@]3(C(=O)Nc4ccc(C#CC5=CCCCC5)cc43)[C@@H](C(=O)NC[C@H](O)c3ccccc3)[C@H]12,1.31
